Only some compounds are listed: those with a hit (about 3.4% of all), similar ones and a draw of the others.
MITF TRPM1 HTS – activators of MITF-driven TRPM1 promoter activity in SK-MEL-5 cells | SK-MEL-5 TRPM1-promoter luciferase, 24 h; % of positive control, neutral wells = 0 | activation, % at 12.5 µM | 0.75% of 300,000 active;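 active means mean activation of at least 80% with every replicate also reaching 80%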;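 further: 0% = neutral control wells and 100% = parthenolide positive control wells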
Wnt bcat act – activates Wnt/beta-catenin signaling in a reporter cell assay; activator, plate reader; activation, % at 9.35 µM; 1.2% of 300,000 active; AID 743398; in the data active means activation above about 30%, passing the limit was not always enough;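 further: 0% = neutral control wells and 100% = positive control wells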
HIV Env fusion – HIV envelope-mediated fusion inhibition; 1.1% of 360,000 active; inhibition, % at 12.3 µM; HeLa-JRFL Env/CEM21 cell fusion, luciferase;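 active means mean replicate inhibition score of at least 50 and every replicate individually at or above 50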;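 further: 0% = plate neutral controls and 100% = maraviroc near 300 nM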
miR-122 sensor – blocks miR-122 activity in Huh7 sensor cells; activation (reporter increase), % at 12.5 µM; Huh7 miR-122 Renilla luciferase sensor, 48 h; neutral wells = 0, positive control = 100; 0.3% of 340,000 active;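 active means mean replicate activation score at least 90 and every replicate individually at or above 90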;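 further: higher luciferase means less miR-122 activity so hits act as miR-122 inhibitors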
esBAF inh – blocks esBAF chromatin remodeling in mouse ES cells; Bmi1-luciferase knock-in reporter, 24 h; 100% = twice the neutral-well signal; reporter increase, % at 12.5 µM; 2% of 350,000 active; in the data active means activation above about 40%;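 further: 0% = median of the plate's neutral control wells and 100% = double that signal; a rise in the Bmi1 reporter signal indicates esBAF inhibition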
* hit, by the source's call; x = no result given; [ ] = dose if it differs, or a comment.

SMILES	MITF TRPM1 HTS	Wnt bcat act	HIV Env fusion	miR-122 sensor	esBAF inh
CCOC(=O)c1c(C)[nH]c(C(=O)OCC(=O)NCc2ccccc2)c1C	16	-1	x	-21	19
Nc1c(C(=O)c2ccc(Br)cc2)oc2ccccc12	16	9	-25	-3	x
COc1ccc(/C=C2\SC(=O)N(CCCC(=O)Nc3ccc(C(=O)O)cc3)C2=O)cc1	x	-7	89*	-5	-80
O=C(NCCc1ccccc1)c1cccc(NC(=O)C2CCC2)c1	43	7	-19	5	57*
OC[C@@H]1CN(Cc2ccccc2)C[C@H](n2cnc3c(NCc4ccc(F)cc4)ncnc32)O1	x	x	-5	-6	46*
C[C@H]1CN([C@@H](C)CO)S(=O)(=O)c2ccc(Br)cc2O[C@@H]1CN(C)C	x	x	16[16.7 µM]	1[16.7 µM]	-4
Cc1cc(C(=O)Cn2nnc3ccccc3c2=O)c(C)n1Cc1cccs1	x	35*	-75	-1	-38
CN1C(=O)c2cc(NC(=O)c3ccccc3F)ccc2OC[C@H]2O[C@H](CC(=O)NCc3ccc4c(c3)OCO4)CC[C@@H]21	x	x	21[16.7 µM]	20[16.7 µM]	-2
COC(=O)[C@H]1[C@H](CO)[C@H]2Cn3c(ccc(-c4ccccc4F)c3=O)[C@H]2N1Cc1ccccc1	x	x	x	-2[16.7 µM]	3
CCOC(=O)c1cc2ccc3ccccc3c2oc1=O	x	0	14	0	-8
C[C@H](O)C#Cc1ccc2c(c1)O[C@@H](CN(C)C(=O)CN(C)C)[C@@H](C)CN([C@@H](C)CO)S2(=O)=O	x	x	8[16.7 µM]	-6[16.7 µM]	1
COc1ccc(N=c2cc(-c3ccc(OC)cc3)oc3ccccc23)cc1	20	119*	-27	x	x
COC(=O)C(Cc1c[nH]c2ccccc12)NC(=O)c1ccc2nc[nH]c2c1 (centres undefined)	39	36*	-79	4	77*
C[C@H](CO)N1C[C@H](C)[C@@H](CN(C)C(=O)Nc2cc(F)ccc2F)Oc2cc(/C=C/c3ccccc3)ccc2S1(=O)=O	x	x	34[16.7 µM]	34[16.7 µM]	-1
Cc1ccc(NC(=O)n2ncc3c(C)cccc32)cc1F	18	18	-82	x	x
CC=Cc1ccc2n(c1=O)C[C@H]1[C@H](CO)[C@@H](C(=O)NC3CCC3)N(C(=O)C3CCC3)[C@@H]21 (mixture of isomers)	x	x	x	4[16.7 µM]	3
CC(C)NC(=O)Nc1ccc2c(c1)CC(=O)N([C@@H](C)CO)C[C@H](C)[C@@H](CN(C)C(=O)Nc1ccc(C(F)(F)F)cc1)O2	x	x	x	4[16.7 µM]	3
Cc1ccc(CNc2nc(C)cs2)cc1	143*	27	-22	x	46*
CCC(=O)C1CCCN(C(=O)CCc2nnc(C3(c4ccc(Cl)cc4)CCC3)o2)C1 (centres undefined)	44	18	17	2	50*
C[C@H]1CN([C@@H](C)CO)C(=O)c2cc(NC(=O)Nc3ccc(C(F)(F)F)cc3)ccc2O[C@H]1CN(C)CC1CC1	x	x	7[16.7 µM]	-15[16.7 µM]	-5
C[C@@H]1CN([C@H](C)CO)C(=O)c2cccc(NC(=O)C3CC3)c2O[C@@H]1CN(C)CC1CC1	x	x	x	-10[16.7 µM]	-2
COc1ccc(C=C(C(=O)O)c2ccc(OC)cc2)cc1	43	29	-8	-10	52*
Cc1ccnc(NC(=O)c2ccc(S(=O)(=O)N3CCCCC3)cc2)c1	16	2	1	-11	19
CCN(CC)c1ccc2cc(-c3nnc(-c4ccncc4)o3)c(=O)oc2c1	72	x	-35	6	44*
C[C@H]1CN([C@@H](C)CO)C(=O)c2cccc(NS(=O)(=O)c3ccc(Cl)cc3)c2O[C@@H]1CN(C)Cc1ccc(C(F)(F)F)cc1	x	x	57*[16.7 µM]	49[16.7 µM]	-7
SMILES	MITF TRPM1 HTS	Wnt bcat act	HIV Env fusion	miR-122 sensor	esBAF inh
COc1ccc(NC(=O)N(C)C[C@@H]2Oc3ncc(C#CCN(C)C)cc3C(=O)N([C@H](C)CO)C[C@H]2C)cc1	x	x	-14[16.7 µM]	3[16.7 µM]	-6
C[C@H]1CN([C@@H](C)CO)C(=O)c2cccc(NS(=O)(=O)c3ccccc3)c2O[C@@H]1CN(C)S(=O)(=O)c1cccs1	x	x	-22[16.7 µM]	1[16.7 µM]	3
COc1ccccc1S(=O)(=O)N1CC[C@@H]2[C@H]1c1cc(-c3ccccc3F)ccc1N[C@@H]2CO	x	x	x	-2[16.7 µM]	-3
Cc1ccc(C(=O)N2c3ccccc3CC2C)o1 (centres undefined)	51	13	-67	-6	10
Nc1ccn(C2OC(CO)C(O)C2F)c(=O)n1 (centres undefined)	x	x	75*	-2	-17
O=C(N/N=C/c1ccncc1)c1cccs1	11	x	x	-1	19

Assay outcomes (PubChem)
